Screening data: PubChem, National Center for Advancing Translational Sciences (NCATS)
Most compounds without a hit are left out; they make up all but 21% or so of the library.
Pf growth 96h = inhibits malaria parasite growth, 96 h; 6.9% of 320,000 active; Potency, µM (series often up to 28.7 µM), usual class: inhibitors; P. falciparum luciferase reporter growth, 96 h
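Two-generation exposure (96 h) targets delayed-death phenotype. Reporter parasites carrying integrated firefly luciferase, in red cells at 2% hematocrit and 0.05% parasitemia final, kept at 37 C, 5% CO2; luminescence loss indicates inhibition.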
Cycloheximide cs = counter-screen hit for Shiga toxin inhibitors, cycloheximide | 12% of 300,000 active | AID 2314 | max response, % | cell reporter, cycloheximide protein synthesis inhibition counterscreen; in the data active means max response mostly above about 13%, no sharp cut-off; inactive means mostly below about 14%; further: read at 38.3 µM for the half of the compounds with a filed dose
Shiga toxin inh = Shiga toxin inhibition. Vero cells, Shiga toxin protein synthesis inhibition reporter. inhibition, % at 38.7 µM. 9.2% of 290,000 active. AID 2315; in the data active means inhibition mostly above about 28%, no sharp cut-off; inactive means mostly below about 43%
Pf growth 48h = P. falciparum growth inhibition at 48 hours (one generation); P. falciparum luciferase growth in erythrocytes, 48 h; Potency, µM (top dose mostly 28.7 µM), most hits filed as inhibitors; 5.9% of 310,000 active
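Luciferase-expressing parasites in RBCs, 2% Hct / 0.1% parasitemia final; RPMI 1640 + 0.5% Albumax; 37 C, 5% CO2, one generation; luminescence read-out, lower signal = inhibition.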
NS1 inh = influenza NS1 inhibition. Potency, µM (doses to about 46.1 µM). 0.4% of 270,000 active. AID 2326; calls by dose curve; further: actives are rising curves; nearly all actives have a fitted effect of over 50% in size
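A cell-based growth assay was used: compounds that relieve NS1-induced slow growth of budding yeast raise OD600. Assay medium was yeast nitrogen base with ammonium sulphate and -URA supplement, pH 6.0, with 2% galactose.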
Of the large screens only hits and unclear results are named; the others gave an inactive call. Unless noted, the call rests on the fitted dose curve; in most records, active means well fitted inhibition curve with a large enough effect; inconclusive means small, poorly fitted or top-dose-only effect, or another doubt; inactive means no such curve, though single readings can be large or run the other way.

O=C(NC(=S)Nc1ccccc1Cl)C1CC1	Pf growth 96h inconclusive, Cycloheximide cs 44.8
CCOc1ccc(NC(=S)c2ccc3ccccc3n2)cc1	Cycloheximide cs 24, Shiga toxin inh 38
CCC(=O)Nc1ccc(S(=O)(=O)Nc2cccnc2)cc1	none
COc1ccc(C)cc1-n1c(SCC(=O)Nc2cc(C)on2)nc2sc(C)c(C)c2c1=O	Pf growth 48h 9.28µM
COc1ccc(C2=Nn3c([n+](C)c4ccccc43)SC2)cc1	Pf growth 48h 0.83µM
Brc1ccccc1OCCCCCN1CCOCC1	Cycloheximide cs 29, Shiga toxin inh 135 (no result: NS1 inh)
CCOC(=O)/C(C#N)=C\C1=C(N2CCOCC2)CC(C)(C)OC1	none (no result: NS1 inh)
CC1=NCC[N@@+]1(CCc1ccccc1)Cc1ccccc1	none (no result: Pf growth 96h, Cycloheximide cs, Shiga toxin inh, Pf growth 48h)
Cc1cc[n+](Cc2ccccc2)cc1	Pf growth 96h 9.3µM, Pf growth 48h 3.7µM (no result: Cycloheximide cs, Shiga toxin inh, NS1 inh)
Cc1ccc(C(=O)N/C(=C\c2sccc2C)C(=O)NCc2ccncc2)cc1	none
COc1ccc(C2c3ccc4ccccc4c3Oc3ncn4nc(Cc5ccccc5)nc4c32)cc1OC (centres undefined)	Pf growth 48h inconclusive
O=C(NC1CCCN(C2Cc3ccccc3C2)C1)c1ccc(F)cc1Cl (centres undefined)	none
CCOC(=O)CSc1ncnc2c(C(=O)OCC)c3n(c12)CCC3	none
Cc1cccc(NC(=O)C(=O)NCCc2c[nH]c3ccccc23)c1C	none (no result: NS1 inh)
CC(C)C[C@H]1COC(c2ccc(Br)cc2)=N1	Cycloheximide cs 39.4, Shiga toxin inh active (no result: Pf growth 96h, Pf growth 48h, NS1 inh)
CN(C)S(=O)(=O)c1cc(NC(=O)c2cc(=O)[nH]c3ccccc23)ccc1Cl	none (no result: NS1 inh)
CC(C)(C)OC(=O)N1CCC(Cc2cc(-c3ccc(Cl)cc3)no2)(C(=O)O)CC1	none
Cc1ccc(NC(=O)COC(=O)c2ccc3c(c2)OCCO3)cc1	none (no result: Cycloheximide cs, Shiga toxin inh, NS1 inh)
Cc1nn(Cc2cccc(C(=O)N3CCCC(C)C3)c2)c(C)c1[N+](=O)[O-] (centres undefined)	none
O=C(c1ccc(Br)o1)N1CCN(Cc2ccc3c(c2)OCO3)CC1	Pf growth 96h inconclusive
COc1ccc(C(NC(=O)C2CCCCC2)c2c(O)ccc3ccccc23)cc1 (centres undefined)	Pf growth 96h inconclusive, Pf growth 48h inconclusive
CC1(C)CC(NC(=O)c2cc(COc3cccc(C(F)(F)F)c3)on2)CCO1 (centres undefined)	Pf growth 96h inconclusive, Cycloheximide cs 29, Shiga toxin inh 48
C=CCN1C(=O)C2(OCCCO2)c2cc(C)ccc21	none
Cc1ccc2c(cnn2C(=O)CCCC(=O)NCc2ccc(F)cc2)c1	Cycloheximide cs 11, Shiga toxin inh 26
O=C(NNC(=S)Nc1ccccc1Cl)c1ccncc1	Cycloheximide cs 15
Cc1ccc(N=Nc2c(O)c3ccccc3[nH]c2=O)c(S(=O)(=O)N(C)C)c1	Pf growth 96h inconclusive, Cycloheximide cs 38.1, Shiga toxin inh 42.8, Pf growth 48h inconclusive
COc1ccc(NC(=O)c2cc(-c3ccc(C)o3)nc3ccccc23)cc1OC	Cycloheximide cs 38, Shiga toxin inh 80 (no result: Pf growth 96h)
COc1ccc(C(=O)Nc2ccc(N3CCN(C(=O)C(C)C)CC3)cc2)cc1[N+](=O)[O-]	none
CCCCOC(=O)Nc1nnc(Cc2ccc(Cl)cc2)s1	Pf growth 96h inconclusive (no result: NS1 inh)
COc1cc(C)ccc1OCc1cc(C(=O)NC(C)Cn2cncn2)no1 (centres undefined)	Pf growth 96h inconclusive, Cycloheximide cs 65, Shiga toxin inh 81
Cc1cccc(N(Cc2ccccc2)C(=O)c2ccc(CS(C)(=O)=O)cc2)c1	Pf growth 96h inconclusive
CS(=O)(=O)c1cnc2c(-c3ccc(F)cc3)cnn2c1N	Cycloheximide cs 58, Shiga toxin inh 61
Cc1ccc(CN2C(=O)C3CCCN3c3ccc(C#N)cc32)cc1 (centres undefined)	Pf growth 96h 1.65µM, Pf growth 48h inconclusive
COc1cc([N+](=O)[O-])cc2sc(NC(=O)C3CC3)nc12	none (no result: NS1 inh)
Cc1ccc(C(=O)N(CC(C)C)c2nc3ccccc3s2)o1	none
Cn1nc(-c2ccccc2)c(CN2CCN(c3ncccn3)CC2)c1Cl	Pf growth 96h inconclusive, Pf growth 48h inconclusive
COC(=O)C1=C(c2ccc(F)cc2OCc2ccccc2)C[C@@H]2CC[C@H]1N2C(=O)N1CCCC1	Pf growth 96h inconclusive, Pf growth 48h 9.3µM (no result: Cycloheximide cs, Shiga toxin inh, NS1 inh)
COc1cc(OC)cc(C(=O)Nc2cccc3nc(C)ccc23)c1	Pf growth 96h inconclusive
CCOC(=O)C(C)(C)N(Cc1cccc(C)c1)S(=O)(=O)c1ccc(Cl)c([N+](=O)[O-])c1	Pf growth 96h inconclusive, Pf growth 48h inconclusive
Cc1noc(C)c1C(=O)Nc1ccc2ccccc2c1	Pf growth 96h inconclusive, Cycloheximide cs 21
O=C(Nc1cccnc1)c1ccc(COCC(F)(F)F)cc1	Cycloheximide cs 11.9, Shiga toxin inh 38.2, NS1 inh inconclusive (no result: Pf growth 96h)
Cc1nnc(Nc2ccc3c(c2)ncn3C)c2ccccc12	Pf growth 48h inconclusive
O=C(N/N=C/c1ccc(Cl)cc1)Nc1ccccc1	Cycloheximide cs 39, Shiga toxin inh 50
CCN1CCN(c2ccc(N)c(C)c2)CC1	Pf growth 96h inconclusive, Pf growth 48h inconclusive (no result: NS1 inh)
COc1ccc(NC(=O)C#Cc2ccccc2)cc1OC	Cycloheximide cs 12.5, Pf growth 48h inconclusive
O=C1CCCc2oc3ccc(O)cc3c21	Pf growth 96h inconclusive
CCC(C)(C)c1nnc(NC(=O)c2cccc([N+](=O)[O-])c2)s1	Cycloheximide cs 14, Shiga toxin inh 76
COC(=O)C1=C(c2ccc(F)cc2OCc2ccccc2)C[C@@H]2CC[C@H]1N2C(=O)NCc1ccc(Br)cc1	Pf growth 96h inconclusive, Pf growth 48h 2.1µM (no result: Cycloheximide cs, Shiga toxin inh, NS1 inh)
O=C(C1=C[C@H](c2ccccc2)C[C@H](OCc2ccc(CO)cc2)O1)N1CCOCC1	none
CCOc1cc(C)c(C(C)C)cc1S(=O)(=O)n1cnc(C)c1	Pf growth 48h inconclusive
CCOC(=O)c1ccc(N=C2NC(=O)CS2)cc1	none
Cc1cccc(C)c1C(OCCN(C)C)C1CCCCC1 (centres undefined)	Pf growth 96h inconclusive, Pf growth 48h inconclusive
N#Cc1cccc(NC(=O)NCCc2c[nH]c3ccccc23)c1	Pf growth 96h inconclusive
Cc1cc(C(=O)OCC(=O)Nc2cccnc2Cl)c2ccccc2n1	none (no result: NS1 inh)
COc1ccccc1N(CC(=O)NCCSc1ccccn1)S(=O)(=O)c1ccccc1	Pf growth 48h inconclusive
